High-throughput results from PubChem.
WRN inhibitor: WRN helicase (human) inhibition; AID 651768; Q14191; WRN helicase unwinding, fluorescent forked duplex, kinetic; Potency, µM (top dose mostly 114 µM), most hits filed as inhibitors; actives 0.46% (n = 360,000); note: nearly all actives have a fitted effect of over 55% in size
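Enzyme (20 nM final) and test compound sit together 15 min at room temperature before substrate addition. Substrate is a single-forked duplex oligonucleotide (100 nM) labelled with fluorophore and quencher, with 2 mM ATP; helicase unwinding raises red fluorescence, read kinetically.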
APEX1 inh: blocks human APE1 abasic DNA cleavage | recombinant APE1, TAMRA/BHQ-2 abasic DNA cleavage fluorescence | actives 0.35% (n = 350,000) | Potency, µM (series often up to 65.8 µM), hits mostly inhibitors | P27695; note: nearly all actives have a fitted effect of over 55% in size
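Measures dequenching upon AP-site incision of a 5'-TAMRA/3'-BHQ-2 THF-containing duplex, 50 nM; human APE1 0.75 nM after 15 min room-temperature exposure to compound; kinetic three-point read at one-minute spacing.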
BLM inh: Bloom syndrome helicase (human) inhibition. recombinant BLM DNA unwinding, fluorescence dequenching. actives 0.2% (n = 350,000). AID 2528. Potency, µM (series often up to 56.1 µM), actives largely listed as inhibitors. P54132; note: nearly all actives have a fitted effect of over 35% in size
TRb-SRC2 inh: inhibitors of human thyroid hormone receptor beta-SRC2 interaction | P10828 | TRbeta-SRC2 peptide binding, fluorescence polarization; receptor liganded with 1 µM T3 | Potency, µM (titrated, usually from 106 µM), actives largely listed as inhibitors | actives 0.065% (n = 280,000) | AID 1469; note: nearly all actives have a fitted effect of over 50% in size
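Fluorescence polarization of 20 nM Texas Red SRC2 peptide with 0.6 uM human TRb ligand-binding domain, in Tris buffer with 1uM T3 and 5% DMSO. Incubated 5 hr ambient; normalized to unbound and bound controls.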
RECQ1 helicase: RECQ1 (human) helicase inhibition. Potency, µM (titrated, usually from 57.3 µM), most hits filed as inhibitors. RECQ1 DNA unwinding, red fluorescence kinetic read. actives 0.54% (n = 240,000); note: nearly all actives have a fitted effect of over 30% in size
Target sequence (P46063 whole entry, looked up): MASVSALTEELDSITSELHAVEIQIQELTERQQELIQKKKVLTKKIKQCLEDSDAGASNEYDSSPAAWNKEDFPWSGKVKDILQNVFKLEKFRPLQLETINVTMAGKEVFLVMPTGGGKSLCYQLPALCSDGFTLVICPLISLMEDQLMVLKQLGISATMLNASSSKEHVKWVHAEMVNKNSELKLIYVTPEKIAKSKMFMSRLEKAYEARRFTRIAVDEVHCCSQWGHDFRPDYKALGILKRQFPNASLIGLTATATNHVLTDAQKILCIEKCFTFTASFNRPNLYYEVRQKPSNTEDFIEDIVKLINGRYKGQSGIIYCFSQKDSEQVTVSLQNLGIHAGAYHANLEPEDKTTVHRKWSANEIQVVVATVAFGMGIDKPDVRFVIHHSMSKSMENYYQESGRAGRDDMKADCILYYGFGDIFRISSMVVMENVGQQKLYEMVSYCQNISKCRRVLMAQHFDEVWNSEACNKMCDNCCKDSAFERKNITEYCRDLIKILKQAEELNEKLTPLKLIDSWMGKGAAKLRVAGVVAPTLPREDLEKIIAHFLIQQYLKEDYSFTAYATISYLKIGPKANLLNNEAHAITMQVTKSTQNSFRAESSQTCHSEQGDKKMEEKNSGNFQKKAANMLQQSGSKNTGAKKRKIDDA
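RECQ1T1 50 nM; forked duplex (20 bp + 30-nt ss tails) 200 nM, ATP 2 mM final; pH 8.0, 2 mM MgCl2, 2.5 ug/ml poly(dI-dC); 15 min compound preincubation; discontinuous kinetic read over 2 h at RT.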
TR SRC2 fluor cs: alters Texas Red total fluorescence, flagging assay interference | Potency, µM (series often up to 106 µM) | actives 0.29% (n = 280,000) | TRb/SRC2 Texas Red total fluorescence interference; active = well fitted curve in either direction with a large enough effect; inconclusive = small, poorly fitted or top-dose-only effect
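Human TRβ ligand-binding domain (0.6 uM) and Texas Red SRC2 peptide (20 nM) in Tris buffer with 1 uM T3 and 5% DMSO were incubated with pinned compound for 5 hr at ambient temperature. Total fluorescence was computed as S + 2P (555/632 nm).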
A number is an active result; [ ] = another dose, or the depositor's remark. Sampled rows, rich in hits. Any-hit rate of the full collection: about 0.91%. Unless noted, calls come from the whole dose curve; as a rule, active = well fitted curve in the direction sought with a large enough effect; inconclusive = small, poorly fitted or top-dose-only effect, or another doubt; inactive = no such curve, though single readings can be large; an effect the other way counts as inactive or inconclusive.

What do the screens show for `Cc1ccc(-c2nn(-c3ccccc3)cc2C=C2SC(=S)N(CCS(=O)(=O)O)C2=O)cc1`?
WRN inhibitor: 20µM

How did CC1=C(C#N)C(=O)OC(C)(C)C1 do in these assays?
WRN inhibitor: inactive; APEX1 inh: inactive; BLM inh: inactive; TRb-SRC2 inh: inconclusive; RECQ1 helicase: inconclusive; TR SRC2 fluor cs: 45µM[fluorescent]

Results for COc1ccc(Cn2c(SCC(N)=O)nc3c(sc4ccccc43)c2=O)cc1 ?
BLM inh: inactive; TRb-SRC2 inh: inactive; TR SRC2 fluor cs: inactive

How did C(#CC1C=CC2OC(c3ccccc3)OCC2O1)c1ccccc1 (stereo unspecified) do in these assays?
APEX1 inh: inactive[12.4 µM]; BLM inh: inactive[12.4 µM]; TRb-SRC2 inh: inactive[11.2 µM]; RECQ1 helicase: inactive[11.5 µM]; TR SRC2 fluor cs: inactive[11.2 µM]

What do the screens show for `CCCCC(=O)OCC(=O)C1(O)Cc2c(O)c3c(c(O)c2C(OC2CC(NC(=O)C(F)(F)F)C(O)C(C)O2)C1)C(=O)c1c(OC)cccc1C3=O` (stereo unspecified)?
WRN inhibitor: 7.9µM

What do the screens show for `Cc1ccc(N=Nc2c(O)ccc3ccccc23)c([N+](=O)[O-])c1`?
TRb-SRC2 inh: inactive; TR SRC2 fluor cs: inactive

What do the screens show for `CC(C)(C)N1C(=O)[C@H]2[C@H]3[C@H](O)[C@H](O)C/C(=N/OCc4ccccc4)[C@H]3CC[C@@H]2C1=O`?
APEX1 inh: inconclusive; BLM inh: inactive[12.4 µM]; TRb-SRC2 inh: inactive[11.2 µM]; RECQ1 helicase: inactive[11.5 µM]; TR SRC2 fluor cs: inactive[11.2 µM]

Results for CCOc1cccc(C=NNc2ccc(S(=O)(=O)Nc3ccccc3C(=O)O)cc2[N+](=O)[O-])c1O ?
WRN inhibitor: inactive; APEX1 inh: inactive

Results for Fc1ccc(-c2noc3ncnc(N4CCCCC4)c23)cc1 ?
BLM inh: inactive; TRb-SRC2 inh: inactive; TR SRC2 fluor cs: 89.1µM[quencher]

How did CCOC(=O)CC(O)(CC(=O)OCC)C(=O)OCC do in these assays?
TRb-SRC2 inh: inactive; TR SRC2 fluor cs: inactive

What do the screens show for `Cc1ccc(CNC(=O)C2CCN(S(=O)(=O)c3cccs3)CC2)cc1`?
WRN inhibitor: inactive; APEX1 inh: inactive; BLM inh: inactive

What do the screens show for `CCCCC(=O)Nc1ccc(C(=O)NNC(=O)c2ccc(C)c(Br)c2)cc1`?
WRN inhibitor: inactive[11.6 µM]; APEX1 inh: 25.1µM; BLM inh: inactive; TRb-SRC2 inh: inactive; RECQ1 helicase: inactive; TR SRC2 fluor cs: inactive

How did COCCNC(=O)C1(C(F)(F)F)C/C(=C\CCO)CCCO1 (stereo unspecified) do in these assays?
APEX1 inh: 50µM; BLM inh: inactive; TRb-SRC2 inh: inactive; RECQ1 helicase: inactive; TR SRC2 fluor cs: inactive

How did Nc1cc(C(=O)O)c(N)c2c1C(=O)c1ccccc1C2=O do in these assays?
WRN inhibitor: inconclusive; APEX1 inh: inconclusive; BLM inh: inactive; TRb-SRC2 inh: 39.8µM; RECQ1 helicase: inactive; TR SRC2 fluor cs: 44.7µM[fluorescent]

Results for CCN(CC)c1ccc(C(=C2C=CC(=[N+](CC)CC)C=C2)c2ccccc2)cc1 ?
WRN inhibitor: 45µM; APEX1 inh: inactive; BLM inh: inactive; TRb-SRC2 inh: inactive; RECQ1 helicase: inactive; TR SRC2 fluor cs: inactive

How did COc1ccc(/C=N/Nc2cc(C)nc3ccc(OC)cc23)c(OC)c1 do in these assays?
WRN inhibitor: 13µM; APEX1 inh: 27µM; BLM inh: 25µM

How did CC(C)OC(=O)c1c2c(n3ccccc13)C(=O)c1ccccc1C2=O do in these assays?
WRN inhibitor: 89µM; APEX1 inh: inactive; BLM inh: inactive; TRb-SRC2 inh: inactive; RECQ1 helicase: inactive; TR SRC2 fluor cs: inactive

Results for COc1ccc(CNc2nc(-c3ccco3)nn2C(=O)CC(C)C)cc1 ?
BLM inh: inactive; TRb-SRC2 inh: inactive; TR SRC2 fluor cs: 79µM[quencher]

What do the screens show for `CC(=O)Nc1ccc(NC(=O)c2ccco2)cc1`?
WRN inhibitor: inactive; APEX1 inh: inactive; BLM inh: inactive; TRb-SRC2 inh: inactive; RECQ1 helicase: inactive; TR SRC2 fluor cs: inactive
